# Measured values published in PubChem BioAssay.
# Active and inactive are the calls of the source. Unless noted, how the calls were made is not given here.
# Tests used:
# [1] = compound effects on lung adenocarcinoma cell viability – A549, calcein-AM fluorescence, 48 h, basal, profiling panel (AID 1162); details: higher = more signal; further: test concentration not given here
# [2] = compound effects on differentiated 3T3-L1 adipocyte viability – cell-based, 3T3-L1 adipocytes, calcein-AM fluorescence, 48 h, basal, profiling panel (AID 1163); details: 3T3-L1 adipocytes viability, higher = more signal; further: test concentration not given here
# [3] = compound effects on hepatocellular carcinoma cell viability – HepG2, calcein-AM fluorescence, 48 h, basal, profiling panel (AID 1164); details: higher = more signal; further: test concentration not given here
# [4] = compound effects on multiple myeloma cell viability – MM1S, calcein-AM fluorescence, 48 h, basal, profiling panel (AID 1165); details: higher = more signal;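 further: viability of MM1S multiple myeloma cells under basal unstimulated conditions; test concentration not given here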
# [5] = calcein-AM signal in unstimulated myeloma cells – cell-based, calcein-AM fluorescence, 48 h, PK04 Diversity Set, profiling panel (AID 1166); details: RPMI8226 myeloma viability, higher = more signal;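 further: cells grown under basal conditions without added stimulus; test concentration not given here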
# [6] = JC-1 mitochondrial signal, unstimulated HepG2 cells – cell-based, JC-1 fluorescence, 24 h, 100 nL compound, profiling panel (AID 1167); details: HepG2 mitochondrial potential, higher = more signal; further: test concentration not given here
# [7] = JC-1 mitochondrial signal, unstimulated adipocytes – cell-based, JC-1 fluorescence, 3T3-L1 adipocytes, 24 h, 100 nL compound, profiling panel (AID 1168); details: JC-1 mitochondrial fluorescence, higher = more signal, called active from +8 up or from −8 down; further: test concentration not given here
# [8] = JC-1 mitochondrial signal, unstimulated myeloma cells – cell-based, JC-1 fluorescence, RPMI8226, 24 h, 100 nL compound, profiling panel (AID 1169); details: JC-1 mitochondrial potential fluorescence, higher = more signal; further: test concentration not given here
# [9] = JC-1 mitochondrial signal, unstimulated MM1S myeloma – cell-based, JC-1 fluorescence, 24 h, 100 nL compound, profiling panel (AID 1170); details: MM1S mitochondrial potential, higher = more signal; further: test concentration not given here
# [10] = resazurin metabolic signal in A549 cells – cell-based, resazurin fluorescence, 24 h, PK04 Diversity Set, profiling panel (AID 1171); details: A549 viability, higher = more signal, called active from +8 up or from −8 down; further: test concentration not given here
# [11] = resazurin metabolic signal in HepG2 cells – cell-based, resazurin fluorescence, 24 h, PK04 Diversity Set, profiling panel (AID 1172); details: HepG2 viability, higher = more signal; further: test concentration not given here
# [12] = budding yeast growth changes without added modifier – OD600, strain BY4716, 24 h, basal condition, primary screen (AID 1173); details: S. cerevisiae BY4716 growth, OD600, 24 h; higher = more signal, called active from +8 up or from −8 down
# [13] = viability profiling in MM1S myeloma cells – cell-based, resazurin fluorescence, basal, 24 h, PK04 Diversity Set, profiling panel (AID 1174); details: higher = more signal, called active from +8 up or from −8 down; further: test concentration not given here
# [14] = target: Dihydroorotate dehydrogenase (quinone), mitochondrial (Plasmodium falciparum (isolate 3D7)) (UniProt Q08210); assay: inhibition of P. falciparum DHODH – biochemical, C-terminal His tag, absorbance 600 nm, primary screen (AID 1175); details: PfDHODH enzyme, DCIP absorbance 600 nm; higher = more signal, called active from +8 up or from −8 down;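 further: recombinant parasite enzyme with a five histidine tag at its C terminus; test concentration not given here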
# [15] = inhibition of PAO1 biofilm formation – strain PAO1, LB-PBS medium, absorbance 600 nm, primary screen (AID 1176); further: test concentration not given here; details: P. aeruginosa PAO1 growth/biofilm, A600, 12 h; higher = more signal
# [16] = growth modulation of vineyard yeast isolate – strain RM11-1a, OD600, basal, 24 h, primary screen (AID 1177);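 further: cultures grown under basal conditions with no added stressor; test concentration not given here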; details: S. cerevisiae RM11-1a growth, OD600, 24 h; higher = more signal, called active from +8 up or from −8 down
# [17] = growth of efflux-deficient E. coli DRC39 – strain DRC39, OD650, 24 h, E. coli filamentation inducers, primary screen (AID 1178);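 further: growth measured as culture turbidity by optical density at 650 nm; test concentration not given here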; details: E. coli DRC39 acrAB, higher = more signal, called active from +8 up or from −8 down
# [18] = growth of efflux-deficient E. coli DRC39 – strain DRC39, OD650, 48 h, E. coli filamentation inducers, primary screen (AID 1179);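 further: screen aims at cell division blockers that make cells filament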; details: E. coli DRC39 delta-acrAB growth, higher = more signal, called active from +8 up or from −8 down
# [19] = viability profiling in RPMI8226 myeloma cells – cell-based, resazurin fluorescence, basal, 24 h, PK04 Diversity Set, profiling panel (AID 1180); details: higher = more signal;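 further: RPMI8826 multiple myeloma cell line at 5000 cells per well; test concentration not given here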
# [20] = target: E3 ubiquitin-protein ligase XIAP (Homo sapiens) (UniProt P98170); assay: small molecules binding XIAP protein – biophysical, small-molecule microarray, fluorescence 635 nm, primary screen (AID 1181); details: higher = more signal;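 further: score merges 667 nm emission and signal to noise over triplicate slides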
# Sequence of E3 ubiquitin-protein ligase XIAP (Homo sapiens) (P98170 whole entry, looked up): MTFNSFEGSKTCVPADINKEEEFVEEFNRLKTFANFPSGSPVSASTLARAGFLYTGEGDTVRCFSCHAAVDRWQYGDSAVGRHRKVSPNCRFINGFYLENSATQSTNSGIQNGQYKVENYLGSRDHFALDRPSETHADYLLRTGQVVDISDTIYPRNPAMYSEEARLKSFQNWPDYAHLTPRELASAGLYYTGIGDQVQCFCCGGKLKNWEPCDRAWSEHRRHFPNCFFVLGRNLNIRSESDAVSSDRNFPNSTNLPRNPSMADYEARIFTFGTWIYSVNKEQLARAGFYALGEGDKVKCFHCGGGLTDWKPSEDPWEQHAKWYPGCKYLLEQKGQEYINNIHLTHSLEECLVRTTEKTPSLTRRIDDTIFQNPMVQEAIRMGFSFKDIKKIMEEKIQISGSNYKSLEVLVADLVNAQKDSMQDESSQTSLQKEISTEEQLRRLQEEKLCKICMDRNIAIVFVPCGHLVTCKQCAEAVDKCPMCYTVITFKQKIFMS
# Sequence of Dihydroorotate dehydrogenase (quinone), mitochondrial (Plasmodium falciparum (isolate 3D7)) (Q08210 whole entry, looked up): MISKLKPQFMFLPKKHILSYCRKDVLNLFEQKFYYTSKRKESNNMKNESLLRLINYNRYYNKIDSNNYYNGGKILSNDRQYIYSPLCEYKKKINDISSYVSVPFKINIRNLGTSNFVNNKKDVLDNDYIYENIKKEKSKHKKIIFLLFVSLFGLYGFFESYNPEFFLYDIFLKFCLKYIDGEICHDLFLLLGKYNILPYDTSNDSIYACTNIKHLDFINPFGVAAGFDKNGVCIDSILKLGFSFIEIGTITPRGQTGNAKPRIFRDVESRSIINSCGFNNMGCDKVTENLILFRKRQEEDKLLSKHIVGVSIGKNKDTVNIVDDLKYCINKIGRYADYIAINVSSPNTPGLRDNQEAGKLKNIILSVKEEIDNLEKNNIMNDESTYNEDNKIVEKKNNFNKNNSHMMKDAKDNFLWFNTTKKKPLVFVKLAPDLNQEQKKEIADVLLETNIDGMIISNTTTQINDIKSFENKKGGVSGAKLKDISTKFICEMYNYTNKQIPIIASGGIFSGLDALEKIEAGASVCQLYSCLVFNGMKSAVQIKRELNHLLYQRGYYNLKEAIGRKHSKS
Compound,z-score [1],z-score [2],z-score [3],z-score [4],z-score [5],z-score [6],z-score [7],z-score [8],z-score [9],z-score [10],z-score [11],z-score [12],z-score [13],composite z-score [14],z-score [15],z-score [16],z-score [17],z-score [18],z-score [19],composite z-score [20]
C=CC1c2cc(O)c(OC)cc2CCN1C (stereo not given),-1.24,0.281,0.0372,0.121,0.212,-1.17,-0.82 (inactive),0.222,-0.67,-0.535 (inactive),-0.582,-0.457 (inactive),-0.728 (inactive),-3.34 (inactive),-0.283 (inactive),-0.071 (inactive),-0.0683 (inactive),0.113 (inactive),-1.16,0.031
O=C1O[C@@H](c2ccccc2)[C@@H](c2ccccc2)N2[C@@H](c3ccc(OCCO)cc3)[C@]3(C(=O)Nc4ccc(C#CC5(O)CCCCCC5)cc43)[C@@H](C(=O)Nc3nc4ccccc4s3)[C@H]12,0.324,1.33,0.667,-1.64,-1.79,-3.13,-0.456 (inactive),-0.805,-0.344,0.524 (inactive),-0.369,1.28 (inactive),-0.0769 (inactive),-0.263 (inactive),2.29 (inactive),2.45 (inactive),-0.27 (inactive),0.261 (inactive),0.519,0.147
CC(C)(C)OC(=O)CC[C@]1(C(=O)NCC(O)CO)N=C(c2ccc(OCCCO)cc2)O[C@H]1c1ccccc1N=[N+]=[N-] (stereo not given in full),0.0239,0.809,0.324,-0.312,-0.198,0.0858,2.2 (inactive),-0.832,-0.591,0.35 (inactive),-0.108,-0.66 (inactive),-1.58 (inactive),-0.955 (inactive),0.948 (inactive),-0.134 (inactive),-0.0029 (inactive),0.0611 (inactive),-0.288,-0.0018
O=C(NC1CC1)[C@@H]1c2ccccc2C(=O)N(Cc2cc(C(F)(F)F)cc(C(F)(F)F)c2)[C@H]1c1ccc(CO)cc1,1.68,1.61,0.289,0.538,-1.32,0.693,-0.439 (inactive),0.801,-0.687,0.307 (inactive),-0.0465,-0.313 (inactive),-0.498 (inactive),-0.331 (inactive),1.12 (inactive),-0.44 (inactive),0.655 (inactive),-0.261 (inactive),0.51,-0.0448
CCOC(=O)C1=CC[C@@H](c2ccc(OC)cc2)N(S(=O)(=O)c2ccc(C)cc2)[C@H]1CC,0.33,0.815,0.945,-1.25,-1.45,5.4,1.53 (inactive),-0.301,-1.99,0.198 (inactive),0.0292,-1.82 (inactive),-0.289 (inactive),-1.04 (inactive),0.505 (inactive),-0.0802 (inactive),0.608 (inactive),1.87 (inactive),-0.793,-0.321
COc1ccc([Si](C)(C)[C@H]2[C@H](CC(=O)N3Cc4ccccc4C[C@H]3CO)O[C@@]3(C(=O)N(C)c4ccccc43)[C@@H]2C)cc1,-0.962,1.43,-1.42,-2.67,-4.05,-0.592,-0.0846 (inactive),-1.1,-0.748,-0.299 (inactive),-0.894,-3.38 (inactive),-1.97 (inactive),-1.45 (inactive),-0.695 (inactive),0.0745 (inactive),-1.44 (inactive),-1.38 (inactive),-2.06,0.119
[N-]=[N+]=Nc1ccccc1[C@@H]1OC(c2ccc(OCCCO)cc2)=N[C@]1(CCS(=O)(=O)c1ccccc1)C(=O)NCC(O)CO (stereo not given in full),-0.149,-0.375,0.578,-0.662,0.274,-0.148,-0.199 (inactive),-0.0226,-0.763,0.575 (inactive),0.396,0.143 (inactive),0.321 (inactive),0.612 (inactive),0.317 (inactive),0.777 (inactive),0.125 (inactive),0.638 (inactive),-0.315,-0.201
C=C(/C(=C/C[C@@H](OC(C)=O)c1cccc(OCCO)c1)c1cnc2ccccc2c1)C(C)C,0.295,1.53,0.224,-1.07,-1.97,-1.63,-0.436 (inactive),-0.533,0.581,-0.322 (inactive),-0.682,-0.517 (inactive),-0.421 (inactive),-3.98 (inactive),-0.104 (inactive),0.183 (inactive),0.12 (inactive),-0.406 (inactive),0.213,-0.157
